The source of these data is PubChem BioAssay AID504444 (National Center for Advancing Translational Sciences (NCATS), 2011).

Structures are written as SMILES. Hit rate of the full screen: of about 360,000 compounds, about 7,500 (2.1%) were called active. A call without a number means that no potency is given here. Not shown: some 20% with an inconclusive outcome. The call rests on the fitted dose curve; in most records, active means well fitted inhibition curve with a large enough effect; inconclusive means small, poorly fitted or top-dose-only effect, or effect the other way; inactive means flat fitted curve, though single readings scatter. The full list was thinned out, with actives kept by preference.
Potency means the concentration at half of the fitted maximal effect.

This assay can be described thus: Nrf2 qHTS screen for inhibitors. Further: nearly all actives have a fitted effect of over 60% in size. The following applies: A549 ARE-Fluc reporter, luciferase luminescence, 18-24 h; series mostly up to 46 µM. The gist of the method: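 Reporter: ARE-Fluc in A549. Exposure: 18-24 h, 37 °C, 5% CO2, 5% FBS OPTI-MEM. Readouts: fluorescent cytotoxicity (CellTiter-Fluor), then luminescent Nrf2 signal after BugLite.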
In general terms: qHTS replaces the single test concentration by a dilution series.
Turning to `Cc1ccc(-c2nc3cccc(C)n3c2Nc2ccc3c(c2)OCCO3)cc1`, the Potency result was “inactive”.
In the case of `Cc1ccc2cccc(NC(=O)c3cccc4ccccc34)c2n1`, the Potency entry is “inactive”.
Then `CC(C)c1ccc(NC(=O)Cn2c3ncccc3c(=O)n2-c2ccccc2)cc1`, with “inactive”; and `Oc1ccccc1-c1nc2ccc(Cl)cn2c1Nc1ccc2c(c1)OCCO2`, with “inactive”.
The entry for `COc1ccc(C(=O)OCC(=O)N2CC(=O)Nc3ccccc32)cc1Br` is “inactive”.
Then `Cc1nc(N2CCOCC2)c2c(C)c(C(=O)Nc3ccc(C(F)(F)F)cc3)sc2n1`, with 9.2 µM (active); and `O=C(c1ccc(Cl)c(Cl)c1)N1CCCC1`, with “inactive”.
As for `COc1ccc(Cn2c(=O)sc3ccccc32)cc1OC`, the Potency is 25.9 µM (active).
Then `Cc1cccc(NC(=O)c2cccc(S(=O)(=O)N3CCCC3)c2)n1`, with “inactive”; and `COc1cccc(CNc2ncc(-c3ccccc3)n2C)c1`, with “inactive”; and `O=[N+]([O-])c1cccc2ncccc12`, with “inactive”.
Then `COc1ccc(-c2c(-c3cc(OC)cc(OC)c3)n(C)c3ccc(-c4ccn[nH]4)cc23)cc1`, with 11.6 µM (active); and `CC(=O)Nc1ccc(S(=O)(=O)N2CCN(S(=O)(=O)c3cccs3)CC2)cc1`, with “inactive”.
Then `CCN(CCCNC(=O)c1cc2c(=O)n(CC)c3ccccc3c2s1)Cc1ccccc1`, with “inactive”.
`C=CCn1c(=N)n(CC(O)COc2ccc(OC)cc2)c2ccccc21` (stereo not drawn): the Potency entry is “inactive”.
Then `O=C(NCCNc1ccccc1[N+](=O)[O-])c1ccccc1F`, with “inactive”; and `CC(C)OCCCNc1ncnc2c1[nH]c1ccc(F)cc12`, with 4.11 µM (active).
The entry for `O=C(N/N=C/c1ccccn1)c1ccc(S(=O)(=O)N2CCCCCC2)cc1` is “inactive”; for `CCCn1nnnc1NC(=O)COc1ccc(Cl)cc1C` it is 13 µM (active); for `Cc1cccc(NS(=O)(=O)c2ccc([N+](=O)[O-])cc2)n1` it is “inactive”.
On to `O=c1n(Cc2cccc(C(F)(F)F)c2)c2ccccc2c2nc(-c3ccccc3)nn12`, for which the Potency result is “inactive”.
Then `COC(=O)c1ccccc1NC(=O)c1cc(-c2ccccc2O)no1`, with “inactive”.
Then `CN(C(=O)c1cccc(NC(=O)Cc2ccc(NC(=O)C3CCCN(C(=O)C4CC4)C3)cc2)c1)C1CC1` (stereo not drawn), with “inactive”; and `Cc1nnc2n1N=C(c1ccccc1)CS2`, with “inactive”; and `COc1ccc(NC(=O)CN2CCCN(Cc3ccccc3)S2(=O)=O)cc1`, with “inactive”.
The figure for `Cc1ccc(NC(=O)NC(C)c2c(-n3cccc3)sc(C)c2C)c(C)c1` (stereo not drawn) is 18.4 µM (active); for `CCCCNC(=O)C(C)N(CCN(C)C)C(=O)CCCN1C(=O)NC(c2ccc(Cl)cc2)C(C(=O)OCc2ccccc2)=C1C` (stereo not drawn) it is “inactive”.
`CN(C)C(=O)CCc1ccc2c3c([nH]c2c1)[C@]1(CCc2ccccc2)[C@@H](C(=O)N2CCCCC2)C[C@H](CC(=O)NCCC2=CCCCC2)C(=O)N1CC3`: the Potency result was “inactive”.
